Sampled rows, rich in hits. Any-hit rate of the full collection: about 4.6%.
D1 antagonist – Antagonist of Human D 1 Dopamine Receptor: qHTS; 360,000 tested, 3.2% active; activity change, negative = inhibition, % at 10 µM; HEK293 TREx D1 cells, calcium flux, dopamine EC80; active compounds read low; AID 504652, 2011; in the data active = activity change below about -30%
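Cells carrying a force-coupled, tetracycline-inducible human D1 receptor report calcium flux. Each well gets a 10 s baseline, compound with 180 s monitoring, then an EC80 dopamine stimulus with a second 180 s kinetic read.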
TRHR PAM – qHTS for Small Molecule Agonists and Allosteric Enhancers of Human TRH Receptor: Primary Screen for Enhancers; Thyrotropin-releasing hormone receptor (Homo sapiens), P34981; TRHR cells, fluo-8 calcium fluorescence, EC20 TRH enhancement; enhancement, % at 2 µM; 360,000 tested, 0.66% active; AID 493056, 2011; in the data active = enhancement above about 30%
Target sequence (P34981 whole entry, looked up): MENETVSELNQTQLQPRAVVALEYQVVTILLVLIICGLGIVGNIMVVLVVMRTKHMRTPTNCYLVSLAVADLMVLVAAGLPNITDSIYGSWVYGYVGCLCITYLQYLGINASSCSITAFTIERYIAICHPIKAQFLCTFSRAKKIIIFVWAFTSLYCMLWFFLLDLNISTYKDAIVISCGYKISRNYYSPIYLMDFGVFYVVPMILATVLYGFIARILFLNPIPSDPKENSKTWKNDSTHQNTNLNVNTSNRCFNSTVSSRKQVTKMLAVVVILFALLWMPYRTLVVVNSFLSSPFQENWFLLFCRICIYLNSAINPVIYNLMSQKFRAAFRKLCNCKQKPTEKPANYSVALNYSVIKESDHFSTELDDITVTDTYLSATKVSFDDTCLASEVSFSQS
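Enhancer read-out: after compound pinning and an initial kinetic agonist-mode read, an EC20 of TRH (10 nM final) was injected and fluo-8 calcium signal (Ex 480/Em 530) followed at 1 s/cycle for 100 cycles in TRHR-expressing cells.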
D1 PAM – Potentiators of Human D1 Dopamine Receptor: qHTS; 360,000 tested, 0.036% active; D(1A) dopamine receptor (Homo sapiens), P21728; potentiation, % at 10 µM; HEK293 TREx D1 cells, calcium flux, dopamine EC20 potentiation; in the data active = potentiation above about 30%
TRHR ag – qHTS for Small Molecule Agonists and Allosteric Enhancers of Human TRH Receptor: Primary Screen for Agonists; Thyrotropin-releasing hormone receptor (Homo sapiens), P34981; 360,000 tested, 0.18% active; activation, % at 2 µM; TRHR cells, calcium flux fluo-8, FDSS agonist mode
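Read-out: compound-evoked intracellular calcium rise in TRHR cells, fluo-8 dye, kinetic FDSS fluorescence at 1 s/cycle following a 10-cycle baseline. Cells cultured overnight before dye loading (30 min–1.5 h, RT).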
D1 agonist – Allosteric Agonists of the Human D1 Dopamine Receptor: qHTS. activation, % at 2 µM. 360,000 tested, 1% active. HEK293 T-REx D1 cells, calcium flux, agonist mode. D(1A) dopamine receptor (Homo sapiens), P21728
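Agonism was scored from calcium flux recorded over 180 s (1 read/s) after pintool compound addition, following a 10-cycle baseline. Cells were inducible force-coupled HEK293 TREx D1, plated overnight at 30 C and loaded with no-wash calcium dye.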
A number is an active result. Cut-off read from the data, not from the text of the source, unless noted: active = activation above about 30%; inactive = the rest.

Screening Cc1ccc(Cl)cc1NC(=O)c1oc2c(c1C)-c1[nH]ncc1CC2 returned D1 antagonist inactive, TRHR PAM inactive, D1 PAM inactive, TRHR ag inactive and D1 agonist inactive.
`O=C(NCCCN1CCN(c2ccccc2)CC1)c1ccc2nc(CCc3ccccc3)oc2c1` gave D1 antagonist -60, TRHR PAM inactive, D1 PAM inactive, TRHR ag inactive and D1 agonist 32.
COc1ccc2oc(=O)c(-c3nc(-c4cc(OC)c(OC)c(OC)c4)no3)cc2c1 was read as D1 antagonist inactive, TRHR PAM 31, D1 PAM inactive, TRHR ag inactive and D1 agonist inactive.
Screening COc1ccccc1C(=O)NCCSc1c(C)[nH]c2ccccc12 returned D1 antagonist inactive, TRHR PAM inactive, D1 PAM inactive, TRHR ag inactive and D1 agonist inactive.
Cc1nn(C)cc1/C=N/NC(=O)C1(O)c2ccccc2-c2ccccc21 was read as D1 antagonist -34, TRHR PAM inactive, D1 PAM inactive, TRHR ag inactive and D1 agonist inactive.
`CCOc1ccc(N(CC)C(=O)c2cc3c(s2)-c2ccc(Cl)cc2SC3)cc1` gave D1 antagonist inactive, TRHR PAM inactive, D1 PAM inactive, TRHR ag inactive and D1 agonist inactive.
For NS(=O)(=O)c1ccc(CCNCc2ccccc2OCc2ccc(Cl)cc2)cc1 the results were D1 antagonist -48, TRHR PAM inactive, D1 PAM inactive, TRHR ag inactive and D1 agonist 53.
`COc1ccc(N2CCN(C(=O)CCc3c(C)nc4cc(-c5ccc(OC)cc5OC)nn4c3C)CC2)cc1` gave D1 antagonist inactive, TRHR PAM inactive, D1 PAM inactive, TRHR ag inactive and D1 agonist inactive.
For CCSc1nnc(NC(=O)CC(C)C)s1 the results were D1 antagonist inactive, TRHR PAM inactive, D1 PAM inactive, TRHR ag inactive and D1 agonist inactive.
For CC(=O)Nc1ccc(S(=O)(=O)N2CCc3ccccc3C2)cc1 the results were D1 antagonist -33.8, TRHR PAM inactive, D1 PAM inactive, TRHR ag inactive and D1 agonist inactive.
CC1(C)Cc2c(sc(NC(=O)c3ccc(C(=O)c4ccccc4)cc3)c2C(N)=O)C(C)(C)N1 was read as D1 antagonist inactive, TRHR PAM inactive, D1 PAM inactive, TRHR ag inactive and D1 agonist 112.
`CC1CC(C)(C)CC2(C1)NC(=O)N(CC(=O)Nc1cc([N+](=O)[O-])ccc1F)C2=O` (configuration not stated) gave D1 antagonist -33, TRHR PAM inactive, D1 PAM inactive, TRHR ag inactive and D1 agonist inactive.
For CCOC(=O)CN(Cc1sccc1C)C(=O)Nc1cccc(OC)c1 the results were D1 antagonist -36.6, TRHR PAM inactive, D1 PAM inactive, TRHR ag inactive and D1 agonist inactive.
`Cc1ccc(NC(=O)C2CCCN(c3nnc(C)c4c(C)n(-c5ccccc5)nc34)C2)c(Cl)c1` (configuration not stated) gave D1 antagonist inactive, TRHR PAM inactive, D1 PAM inactive, TRHR ag inactive and D1 agonist inactive.
`CN1CCc2c(sc3c2C(=O)NC(c2ccc(C(C)(C)C)cc2)N3)C1` (configuration not stated) gave D1 antagonist inactive, TRHR PAM inactive, D1 PAM inactive, TRHR ag inactive and D1 agonist 37.
CC(=O)Nc1cccc(NC(=O)COc2ccccc2C)c1 was read as D1 antagonist -39, TRHR PAM inactive, D1 PAM inactive, TRHR ag inactive and D1 agonist inactive.
`O=C(Nc1ccc(S(=O)(=O)N2CCCCCC2)cc1)c1ccco1` gave D1 antagonist inactive, TRHR PAM inactive, D1 PAM inactive, TRHR ag inactive and D1 agonist inactive.
For Fc1ccc(-n2ncc3c(NCCCn4ccnc4)ncnc32)cc1 the results were D1 antagonist inactive, TRHR PAM inactive, D1 PAM inactive, TRHR ag inactive and D1 agonist inactive.
Screening Cc1ccc(C23CC4CC(CC(NC(=O)NCCN(C)C)(C4)C2)C3)cc1 returned D1 antagonist inactive, TRHR PAM inactive, D1 PAM inactive, TRHR ag inactive and D1 agonist inactive.
`CCCNc1nc(N)nc(-c2cc(Cl)ccc2OC)n1` gave D1 antagonist inactive, TRHR PAM inactive, D1 PAM inactive, TRHR ag inactive and D1 agonist inactive.
For CCOc1ccc(C(=O)Nc2ccc(S(=O)(=O)N3CCN(C)CC3)cc2)cc1 the results were D1 antagonist inactive, TRHR PAM inactive, D1 PAM inactive, TRHR ag inactive and D1 agonist inactive.
`Cc1oc2c(c1C(=O)c1ccccc1)C(=O)C(=O)c1ccccc1-2` gave D1 antagonist inactive, TRHR PAM inactive, D1 PAM inactive, TRHR ag inactive and D1 agonist inactive.
Screening COc1ccc(NS(=O)(=O)c2ccc(-n3cccn3)cc2)cc1OC returned D1 antagonist -33.1, TRHR PAM inactive, D1 PAM inactive, TRHR ag inactive and D1 agonist inactive.
Screening O=C(OCc1ccccc1Cl)C1CC(=O)N(Cc2ccco2)C1 (configuration not stated) returned D1 antagonist inactive, TRHR PAM inactive, D1 PAM inactive, TRHR ag inactive and D1 agonist inactive.
Screening CCOc1ccc(/C=C2/SC(=S)N(C(C(=O)O)c3ccccc3)C2=O)cc1OCC (configuration not stated) returned D1 antagonist inactive, TRHR PAM inactive, D1 PAM inactive, TRHR ag inactive and D1 agonist inactive.
Screening CCOC(=O)c1c(C)[nH]c(NC(=O)NNC(=O)c2ccccc2Cl)c1C returned D1 antagonist -30.9, TRHR PAM inactive, D1 PAM inactive, TRHR ag inactive and D1 agonist inactive.
`Clc1cccc(N2CCN(c3nc4ccccc4n4cnnc34)CC2)c1` gave D1 antagonist inactive, TRHR PAM inactive, D1 PAM inactive, TRHR ag inactive and D1 agonist inactive.
CCOc1cc(CNCc2ccccc2)ccc1OCc1ccc(Cl)cc1 was read as D1 antagonist inactive, TRHR PAM inactive, D1 PAM inactive, TRHR ag inactive and D1 agonist 34.5.
For Cc1ccccc1-c1nc2scc(CCNC(=O)c3ccco3)n2n1 the results were D1 antagonist inactive, TRHR PAM inactive, D1 PAM inactive, TRHR ag inactive and D1 agonist inactive.

Assay outcomes deposited in PubChem BioAssay by National Center for Advancing Translational Sciences (NCATS).
